miR122 inh: activators of miR-122 sensor in Huh7 cells | Huh7 psiCHECK-miR122 Renilla luciferase sensor, 48 h | activation, % at 12.5 µM | actives 0.14% (n = 340,000);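 active means mean activation of 30% or more, with every replicate also reaching 30%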;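 further: higher luciferase signal means stronger suppression of miR-122 activity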
Of the large screens only hits and unclear results are named; the others gave an inactive call. Many of the other results were omitted from the sample, so hits are more common in it than they were.

C[C@@H]1CN([C@H](C)CO)S(=O)(=O)c2ccc(C#CCC3CCCC3)cc2O[C@@H]1CN(C)C(=O)c1ccccn1	none
Cc1ccc(S(=O)(=O)NCCC(C)C)cc1[N+](=O)[O-]	none
CC(C)CC#Cc1cnc2c(c1)C(=O)N([C@@H](C)CO)C[C@@H](C)[C@H](CN(C)C(=O)Nc1cccc(F)c1)O2	none
Cc1noc(C)c1NC(=O)N(C)C[C@@H]1Oc2ncc(C#Cc3ccc(C(F)(F)F)cc3)cc2C(=O)N([C@H](C)CO)C[C@@H]1C	none
C[C@@H]1CN([C@@H](C)CO)C(=O)c2cc(C#Cc3ccccc3)cnc2O[C@@H]1CN(C)C(=O)c1ccccn1	none
Cc1ccc(-c2ccc3c(c2)O[C@H](CN(C)Cc2cncnc2)[C@H](C)CN([C@@H](C)CO)S3(=O)=O)cc1	miR122 inh 57.1
C[C@H](CO)N1C[C@H](C)[C@H](CN(C)C)Oc2ncc(C#CC3CC3)cc2C1=O	none
C[C@@H]1CN([C@@H](C)CO)C(=O)c2cc(/C=C/c3ccccc3)cnc2O[C@@H]1CN(C)C(=O)C1CCC1	none
C[C@H]1CN([C@@H](C)CO)C(=O)c2cc(C#Cc3cccnc3)cnc2O[C@H]1CN(C)S(C)(=O)=O	none
CCC(=O)Nc1ccc2c(c1)OC[C@@H](C)N(C(=O)c1ccncc1)C[C@@H](C)[C@H](OC)CN(C)C2=O	none
COc1ccccc1C#Cc1ccc2c(c1)O[C@H](CN(C)Cc1cncnc1)[C@@H](C)CN([C@@H](C)CO)S2(=O)=O	none
Cc1ccc(C(=O)C2=C(O)C(=O)N(CCCN3CCOCC3)C23C(=O)N(C)c2ccccc23)o1 (configuration not stated)	miR122 inh 32
COc1ccccc1NC(=O)N(C)C[C@H]1Oc2ncc(C#CCC(C)C)cc2C(=O)N([C@@H](C)CO)C[C@H]1C	none
CCC(=O)Nc1ccc2c(c1)OC[C@H](C)N(CCC(F)(F)F)C[C@@H](C)[C@@H](OC)CN(C)C2=O	none
COc1cccc(NS(=O)(=O)c2cc(C)sc2C)c1	none
C[C@H](CO)N1C[C@H](C)[C@@H](CN(C)C(=O)Nc2ccc(F)cc2)Oc2ncc(-c3cccnc3)cc2C1=O	none
C[C@H](CO)N1C[C@H](C)[C@@H](CN(C)CC2CCOCC2)Oc2ncc(C#Cc3ccccn3)cc2C1=O	none
C[C@H](CO)N1C[C@H](C)[C@@H](CN(C)C(=O)Nc2ccccc2)Oc2ccc(NC(=O)Cc3ccccc3)cc2CC1=O	none
COc1cccc(-c2ccc3c(c2)O[C@H](CN(C)Cc2cccnc2)[C@@H](C)CN([C@H](C)CO)S3(=O)=O)c1	none
C[C@@H]1CN([C@@H](C)CO)C(=O)c2cc(-c3cccc(F)c3)cnc2O[C@@H]1CN(C)C(=O)C1CCOCC1	none
CO[C@@H]1CN(C)C(=O)c2ccc(NS(=O)(=O)c3cccc(C)c3)cc2OC[C@@H](C)N(C(=O)Cc2cccnc2)C[C@H]1C	none
C[C@H]1CN([C@@H](C)CO)S(=O)(=O)c2ccc(C#Cc3ccccn3)cc2O[C@H]1CN(C)Cc1cccc(F)c1	none
COCC(=O)N(C)C[C@@H]1Oc2cc(Br)ccc2S(=O)(=O)N([C@@H](C)CO)C[C@H]1C	none
C[C@H](CO)N1C[C@H](C)[C@@H](CN(C)Cc2cccnc2)Oc2cc(C#C[C@@H](C)O)ccc2S1(=O)=O	none
C[C@@H]1CN([C@H](C)CO)S(=O)(=O)c2ccc(-c3ccccc3)cc2O[C@H]1CN(C)Cc1cccnc1	none
COc1cccc(-c2ccc3c(c2)O[C@@H](CN(C)CC2CC2)[C@@H](C)CN([C@H](C)CO)S3(=O)=O)c1	none
CCCNC(=O)N(C)C[C@H]1Oc2ncc(C#CCC(C)C)cc2C(=O)N([C@@H](C)CO)C[C@@H]1C	none
C[C@@H]1CN([C@H](C)CO)C(=O)c2cc(C#Cc3ccc(F)cc3)cnc2O[C@@H]1CN(C)CC1CCOCC1	none
C[C@@H]1CN([C@H](C)CO)C(=O)c2cc(/C=C/c3ccccc3)cnc2O[C@H]1CN(C)Cc1ccccc1F	none
COc1ccc2[nH]c(C(=O)O)c(NS(=O)(=O)c3ccc(Cl)s3)c2c1	miR122 inh 39.8
C[C@H](CO)N1C[C@H](C)[C@@H](CN(C)S(C)(=O)=O)Oc2cc(C3=CCCCC3)ccc2S1(=O)=O	none
C[C@H](CO)N1C[C@H](C)[C@@H](CN(C)C(=O)Nc2cc(F)ccc2F)Oc2cc(-c3ccc(C#N)cc3)ccc2S1(=O)=O	none
CCCNC(=O)C[C@@H]1CC[C@@H]2[C@@H](COc3ccc(NC(=O)Nc4ccccc4F)cc3C(=O)N2C)O1	miR122 inh 50.0
C[C@@H]1CN([C@H](C)CO)C(=O)c2cc(C#CCN(C)C)cnc2O[C@@H]1CN(C)C(=O)Cc1ccncc1	none
COc1cccc(S(=O)(=O)N(C)C[C@H]2Oc3ncc(C#CCC(C)C)cc3C(=O)N([C@H](C)CO)C[C@@H]2C)c1	none
COc1cccc(-c2cnc3c(c2)C(=O)N([C@@H](C)CO)C[C@H](C)[C@H](CN(C)C(=O)Nc2ccccc2F)O3)c1	none
CCNC(=O)Nc1ccc2c(c1)C(=O)N(C)[C@H]1CC[C@H](CC(=O)Nc3ccccc3F)O[C@@H]1CO2	miR122 inh 53.3
CC(C)NC(=O)N(C)C[C@@H]1Oc2cc(C3=CCCCC3)ccc2S(=O)(=O)N([C@@H](C)CO)C[C@@H]1C	none
C[C@@H]1CN([C@H](C)CO)S(=O)(=O)c2ccc(C3=CCCCC3)cc2O[C@@H]1CN(C)S(C)(=O)=O	none
COCC(=O)N(C)C[C@H]1Oc2ncc(C#Cc3ccccc3OC)cc2C(=O)N([C@H](C)CO)C[C@@H]1C	none
Cc1cc(C)cc(N=c2c([N+](=O)[O-])nn(-c3ccc4c(c3)OCCO4)n2O)c1	miR122 inh 42
O=C(Nc1ccc(S(=O)(=O)NCC2CCCO2)cc1)c1cccc(F)c1 (configuration not stated)	none
CCC(=O)Nc1ccc2c(c1)OC[C@H](C)N(C(=O)c1ccccc1F)C[C@H](C)[C@H](OC)CN(C)C2=O	none
Cc1cccc(S(=O)(=O)C(C#N)c2nc3ccccc3nc2N2CCCC2)c1 (configuration not stated)	none
CCCC(O)C#Cc1cnc2c(c1)C(=O)N([C@H](C)CO)C[C@H](C)[C@H](CN(C)Cc1ccccc1)O2 (some centres not stated)	none
C[C@@H](O)C#Cc1ccc2c(c1)O[C@H](CN(C)Cc1cncnc1)[C@@H](C)CN([C@@H](C)CO)S2(=O)=O	none
C[C@H](CO)N1C[C@H](C)[C@H](CN(C)Cc2ccccc2C(=O)O)Oc2ncc(C3=CCCCC3)cc2C1=O	none
OC(CNCCC1C=Nc2ccccc21)Cn1c2ccc(Cl)cc2c2cc(Cl)ccc21 (configuration not stated)	miR122 inh 55
CCCNC(=O)N(C)C[C@@H]1Oc2ncc(/C=C/c3ccccc3)cc2C(=O)N([C@H](C)CO)C[C@@H]1C	none
O=[N+]([O-])c1ccc(/C=N/n2cnc3ccccc32)s1	miR122 inh 48
C[C@H](CO)N1C[C@H](C)[C@H](CN(C)C(=O)c2ccncc2)Oc2cc(C#Cc3ccncc3)ccc2S1(=O)=O	none
C[C@@H]1CCCCO[C@H](CN(C)CC2CCCCC2)[C@H](C)CN([C@@H](C)CO)C(=O)c2cc(NC(=O)Nc3ccc(C(F)(F)F)cc3)ccc2O1	miR122 inh 31.7
C[C@@H]1CN([C@H](C)CO)S(=O)(=O)c2ccc(C#Cc3ccncc3)cc2O[C@@H]1CN(C)C(=O)Nc1ccc2c(c1)OCO2	miR122 inh 49
COc1ccccc1-c1cnc2c(c1)C(=O)N([C@@H](C)CO)C[C@H](C)[C@@H](CN(C)C(=O)c1ccccc1)O2	none

Compound activity: PubChem, Broad Institute
